Source: PubChem BioAssay (Broad Institute)
Env fusion inh: HIV envelope-mediated fusion inhibition; HeLa-JRFL Env/CEM21 cell fusion, luciferase; inhibition, % at 12.3 µM; 360,000 tested, 1.1% active; AID 651610;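 active = mean replicate inhibition score of at least 50 and every replicate individually at or above 50; inconclusive = only one of the two criteria met; inactive = mean below 50 and not all replicates reaching 50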;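 note: 0% = plate neutral controls and 100% = maraviroc near 300 nM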
NSD2 HMT inh: NSD2 (human) methyltransferase inhibition; inhibition, % at 12.5 µM; NSD2 peptide methylation, AlphaScreen, 120 min; O96028; 310,000 tested, 0.54% active; in the data active = inhibition above about 50%
Target sequence (O96028 whole entry, looked up): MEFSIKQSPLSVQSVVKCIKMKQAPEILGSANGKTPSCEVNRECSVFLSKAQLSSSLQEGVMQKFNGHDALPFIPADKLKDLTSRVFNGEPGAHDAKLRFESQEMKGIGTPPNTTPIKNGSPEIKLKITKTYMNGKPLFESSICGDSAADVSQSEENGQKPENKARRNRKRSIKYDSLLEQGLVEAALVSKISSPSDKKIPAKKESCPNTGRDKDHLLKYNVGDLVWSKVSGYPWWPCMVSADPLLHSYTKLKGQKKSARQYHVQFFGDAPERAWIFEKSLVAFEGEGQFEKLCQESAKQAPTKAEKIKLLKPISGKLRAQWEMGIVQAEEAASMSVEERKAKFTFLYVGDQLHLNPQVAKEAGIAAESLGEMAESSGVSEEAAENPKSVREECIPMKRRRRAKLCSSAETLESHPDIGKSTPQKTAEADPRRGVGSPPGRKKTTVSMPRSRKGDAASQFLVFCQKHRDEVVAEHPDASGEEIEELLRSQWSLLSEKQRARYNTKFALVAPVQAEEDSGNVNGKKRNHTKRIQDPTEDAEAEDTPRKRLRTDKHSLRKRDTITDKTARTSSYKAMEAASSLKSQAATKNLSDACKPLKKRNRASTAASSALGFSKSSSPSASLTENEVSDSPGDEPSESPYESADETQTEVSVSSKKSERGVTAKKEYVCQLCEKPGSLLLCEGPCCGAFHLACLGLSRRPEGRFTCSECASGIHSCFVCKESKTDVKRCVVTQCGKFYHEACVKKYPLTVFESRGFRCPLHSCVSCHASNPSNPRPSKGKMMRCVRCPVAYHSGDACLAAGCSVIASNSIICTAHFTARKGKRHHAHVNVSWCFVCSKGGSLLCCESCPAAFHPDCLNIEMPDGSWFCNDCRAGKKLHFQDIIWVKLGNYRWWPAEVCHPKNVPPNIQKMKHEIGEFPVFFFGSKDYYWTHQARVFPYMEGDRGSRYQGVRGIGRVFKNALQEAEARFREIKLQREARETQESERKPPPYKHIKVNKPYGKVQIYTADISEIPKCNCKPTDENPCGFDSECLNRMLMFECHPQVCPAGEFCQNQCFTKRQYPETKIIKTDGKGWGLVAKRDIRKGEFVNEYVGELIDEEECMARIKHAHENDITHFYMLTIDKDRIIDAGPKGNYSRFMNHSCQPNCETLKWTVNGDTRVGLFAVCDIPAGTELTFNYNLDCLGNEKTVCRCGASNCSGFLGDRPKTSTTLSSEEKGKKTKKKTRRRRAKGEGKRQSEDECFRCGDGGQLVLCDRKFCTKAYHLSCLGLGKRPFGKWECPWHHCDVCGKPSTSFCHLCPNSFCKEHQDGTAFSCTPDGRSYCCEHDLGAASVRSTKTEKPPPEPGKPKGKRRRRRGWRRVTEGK
Glyco luc inh: N-linked glycosylation inhibition. D54 ERlucT glycosylation luciferase reporter, 24 h; percent of 100 nM tunicamycin response. reporter increase, % at 12.5 µM. AID 588692. 360,000 tested, 0.23% active;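 active = mean luciferase reporter signal, scaled so untreated is 0 and the glycosylation-blocking control 100, at or above a set limit in every replicate; inconclusive = mean reaches the limit but not every replicate does; inactive = mean below the limit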;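 note: luciferase carries N-glycosylation sites so blocking glycosylation raises the light; 0% = median of neutral control wells and 100% = median of 100 nM tunicamycin wells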
LMP1 NFkB inh: reduces LMP1-driven NF-kappaB luciferase signal; inhibition, % at 12.5 µM; LMP1-induced NF-kappaB luciferase reporter cells, luminescence; 350,000 tested, 0.69% active; in the data active = inhibition above about 41%; inconclusive = no clear call, values can overlap the other calls;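 note: 0% = neutral control wells and 100% = reference inhibitor control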
Shn3 3UTR inh: inhibitors of Schnurri-3 3'UTR reporter in osteoblasts; 360,000 tested, 0.52% active; Clone20 osteoblast Shn3 3'UTR firefly luciferase, 24 h; inhibition, % at 12.5 µM; AID 588674;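 active = mean inhibition of at least 75% with every replicate also reaching 75%; inconclusive = mean inhibition at least 75% but some replicate below; inactive = mean inhibition below 75%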;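 note: 0% = median of neutral control wells and 100% = pilot-screen positive control compound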
PAX8 inh HTS: lowers PAX8-driven luciferase in RMG-I cells. inhibition, % at 12.6 µM. 360,000 tested, 1.2% active. AID 652154. RMG-I TPO-luciferase reporter, SteadyGlo, 24 h;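 active = mean replicate inhibition at least 60% with every replicate also reaching 60%; inconclusive = only one of the two criteria is met; inactive = mean below 60% and not all replicates reaching 60%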;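 note: luciferase light reporting Pax8 driven TPO promoter activity; plate controls were median of neutral control wells for no effect and mitoxantrone controls for full effect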
* marks the source's active call; other numbers are inactive results; i = inactive; ? = inconclusive; · = no result given; [ ] = another dose, or the depositor's remark. The list is not random: actives were taken first. Their share in the collection is about 2.8%.

SMILES	Env fusion inh	NSD2 HMT inh	Glyco luc inh	LMP1 NFkB inh	Shn3 3UTR inh	PAX8 inh HTS
O=C(CSc1nnc(Nc2ccccc2)s1)NC1CCS(=O)(=O)C1 (stereo not drawn)	-9.9	0.7	-7.0	4.7	89.9*	-9.0
COc1ccc(C2=Nn3c(nnc3-c3ccc(OC)cc3)SC2)cc1	-1.1	0.4	29.0*	2.8	11.1	·
Cc1ccc(NC(=O)O/N=C/c2c(C)nn(C(C)(C)C)c2C)cc1Cl	12.7	-1.8	-17.8	75.4*	·	58.2
COc1cc2c(OC(C)=O)c3c(c(-c4ccc5c(c4)OCO5)c2cc1OC)C(=O)OC3	·	·	-14.0	-75.0	81.2	·
O=C(Nc1cccc([N+](=O)[O-])c1)c1cc2ccccc2cc1O	35.8	·	-12.1	23.0	31.5	77.6*
COc1ccc(S(=O)(=O)N(C)C[C@H]2Oc3cc(C#CC4CCCC4)ccc3S(=O)(=O)N([C@@H](C)CO)C[C@@H]2C)cc1	8.7[16.7 µM]	·	·	·	·	89.7*
C[C@H](CO)N1C[C@H](C)[C@H](CN(C)S(=O)(=O)c2ccc(Cl)cc2)OCCCC[C@H](C)Oc2ccc(NC(=O)Nc3ccc(C(F)(F)F)cc3)cc2C1=O	12.2[16.7 µM]	·	·	·	·	77.9*
CCC(=O)OCCNc1cc(Sc2nccn2C)c2nonc2c1[N+](=O)[O-]	-183.7	·	3.2	26.5	89.2*	104.4*
CCc1nc(N2CCCC(C)C2)c2oc3ccccc3c2n1 (stereo not drawn)	40.7	-3.0	-0.1	-40.2	25.9	·
Cc1ccc(S(=O)(=O)N2C[C@H]3[C@H]4C(=O)N(Cc5ccccc5)C(=O)[C@H]4CC(=O)[C@H]3[C@@H]2c2ccccc2Cl)cc1	60.0*	·	-4.2	·	-9.9	-2.7
CN(C)CCCNC(=O)C[C@H]1CC[C@@H]2[C@@H](COc3ccc(NC(=O)c4ccc5c(c4)OCO5)cc3C(=O)N2C)O1	0.3[16.7 µM]	·	·	·	·	-66.4
C[C@@H]1CN([C@H](C)CO)C(=O)Cc2cc(NC(=O)CCCCCC(=O)Nc3ccccc3N)ccc2O[C@@H]1CN(C)S(=O)(=O)c1ccc(F)cc1	16.9[16.7 µM]	·	·	·	·	0.0
CC(C)C(Cl)=NOC(=O)Nc1ccc(S(N)(=O)=O)cc1	10.8	0.4	0.3	0.9	95.0*	-8.2
CCC1CCCCN1C(=S)NN=C(C)c1ccccn1 (stereo not drawn)	44.7	16.9	·	·	·	38.6
C=CCNC(=S)N(C)[C@H]1C[C@H]2c3[nH]c4c(-c5ccccc5)cccc4c3CCN2C(=O)[C@H]1[C@H](C)O	-30.1	·	·	·	·	-3.6
Cc1ccnc(NC(=O)c2ccc(Cl)c(NC(=O)c3ccccc3F)c2)c1	·	1.7	·	·	·	·
CCN(CC)c1ccc(/C=N/NC(=O)c2cccc(S(=O)(=O)Nc3ccccc3OC)c2)c(O)c1	1.2	39.1	-11.3	57.9*	82.8	74.2*
COc1ccc(OC)c(NC(=O)CSc2nc3n[nH]c(C)c3c(=N)n2-c2cccc(Cl)c2C)c1	11.5	3.7	7.5	5.4	27.4	42.0
O=C(COC(=O)c1cc([N+](=O)[O-])ccc1N1CCOCC1)Nc1ccc(Cl)cc1	0.4	1.9	-1.8	13.5	15.6	18.3
COc1ccc(-n2cc(-c3ccc(OC(F)F)cc3)[n+]3c2CCCCC3)cc1	22.6	1.2	0.6	8.4	62.5	86.3*
c1ccc(CCNc2ncnc3ccccc23)cc1	52.8	-2.0	-13.3	-5.8	56.6	-138.4
O=C(C[C@H]1C[C@H]2c3cc(NC(=O)c4ccc5c(c4)OCO5)ccc3O[C@H]2[C@@H](CO)O1)NCc1ccc(Oc2ccccc2)cc1	42.4[16.7 µM]	·	·	·	·	-20.2
CN1C(=O)c2cc(NS(=O)(=O)c3ccccc3Cl)ccc2OC[C@H]2O[C@@H](CC(=O)O)CC[C@H]21	-20.7[16.7 µM]	·	·	·	·	-3.6
CCN(CC)S(=O)(=O)c1ccc(N2CCOCC2)c(NC(=O)c2[nH]c(C)c(C(C)=O)c2C)c1	3.2	1.7	63.1*	15.6	-40.0	-15.9
COc1ccc2c3c([nH]c2c1)[C@H](CO)N(C(=O)CN(C)C)CC31CCN(CC2CCCC2)CC1	·	·	·	·	·	-14.7
SMILES	Env fusion inh	NSD2 HMT inh	Glyco luc inh	LMP1 NFkB inh	Shn3 3UTR inh	PAX8 inh HTS
Cc1ccc(S(=O)(=O)N(C)C[C@H]2OCCCC[C@H](C)Oc3ccc(NS(=O)(=O)c4ccccc4)cc3C(=O)N([C@H](C)CO)C[C@@H]2C)cc1	-86.5[16.7 µM]	·	·	·	·	62.3*
C[C@@H]1CN([C@@H](C)CO)C(=O)c2cc(-c3ccc(F)cc3)cnc2O[C@H]1CN(C)C(=O)CN(C)C	-10.0[16.7 µM]	·	·	·	·	·
O=C(N/N=C/c1cc([N+](=O)[O-])ccc1O)c1cccc2ccccc12	12.6	-4.4	-2.4	5.3	69.1	68.5*
O=C(O)CCCc1ccc2c(c1)CCc1ccccc1-2	62.7*	·	-3.0	24.0	15.0	-34.4
COc1ccc(NC(=O)Nc2ccc3c(c2)C(=O)N([C@@H](C)CO)C[C@H](C)[C@H](CN(C)Cc2ccccc2)OCCCC[C@H](C)O3)cc1	86.0*[16.7 µM]	·	·	·	·	14.3
C=C(C)[C@@H]1CCC2(C(=O)O)CC[C@]3(C)[C@H](CC[C@@H]4[C@@]5(C)CCC(=O)C(C)(C)[C@@H]5CC[C@]43C)[C@@H]12 (stereo partly drawn)	33.5	·	-0.7	48.5*	-18.4	-5.3
CCN(CC(O)c1cccc(O)c1)C(=O)C12CC3CC(CC(C3)C1)C2 (stereo not drawn)	74.1*	19.7	-5.6	2.4	12.7	-0.9
CC(=O)N1N=C(c2ccc(C)cc2)OC1c1ccc(Br)cc1 (stereo not drawn)	-55.7	1.3	-1.0	-60.0	-86.3	-149.8
C[C@@H]1CCCCO[C@@H](CN(C)CC2CC2)[C@H](C)CN([C@@H](C)CO)C(=O)c2cc(NC(=O)Nc3ccc(F)cc3)ccc2O1	-1.2[16.7 µM]	·	·	·	·	-2.9
N#Cc1c(NC(=O)c2ccccc2Cl)n(Cc2ccccc2)c2nc3ccccc3nc12	19.8	98.2*	3.0	11.1	7.0	14.5
COc1cc(OC)c(CN2CCc3c([nH]c4ccccc34)C2)cc1Br	-31.2	2.7	2.2	75.5*	18.6	11.9
O=C(O)CCC(NC(=O)c1ccc(Cl)cc1)C(=O)O (stereo not drawn)	11.6	-0.6	1.2	-8.6	15.0	-4.5
C[C@@H]1CCCCO[C@@H](CN(C)Cc2ccc(C(F)(F)F)cc2)[C@@H](C)CN([C@@H](C)CO)C(=O)c2cc(NS(=O)(=O)c3ccc(Cl)cc3)ccc2O1	7.4[16.7 µM]	·	·	·	·	91.3*
CC(C)N(Cc1nc(-c2ccc(Cl)cc2)no1)C(=O)CN(C)S(=O)(=O)c1ccc(Cl)cc1	·	1.7	-3.5	-18.2	5.1	·
O=C(OCc1cccc(Cl)c1)c1cc([N+](=O)[O-])ccc1N1CCOCC1	-272.8	1.1	2.0	-22.1	7.2	74.5*
O=P(OC1CCCCC1)(OC1CCCCC1)C(O)c1ccccc1 (stereo not drawn)	60.8*	0.2	-0.8	1.5	-3.5	·
COC(=O)Cc1ccc(NC(=O)c2ccc(C(C)(C)C)cc2)cc1	58.9*	-3.2	-10.7	48.4*	73.0	·
C[C@@H](NC(=O)C[C@H]1CC[C@@H]2[C@H](COC[C@H](O)CN2C(=O)Nc2ccccc2)O1)c1ccccc1	·	·	·	·	·	-6.8
CN(c1ccccc1)S(=O)(=O)c1ccc(Cl)c(C(=O)Nc2ccc(-c3nc4ccccc4[nH]3)cc2)c1	21.8	-2.4	16.6	6.8	18.4	39.9
C[C@H](CO)N1C[C@H](C)[C@@H](CN(C)C(=O)Nc2ccc3c(c2)OCO3)Oc2cc(C#Cc3ccncc3)ccc2S1(=O)=O	·	·	·	·	·	100.2*
